Compound activity (PubChem)
Hits are enriched below; roughly 4.1% of the tested compounds scored in any of these assays.
DAX1 inh-1 = inhibitors of human orphan nuclear receptor DAX1 (NR0B1); 340,000 compounds, 0.99% hits; HEK293 Gal4-DAX1 luciferase reporter, luminescence; P51843; inhibition, % at 6.75 µM;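 active = inhibition above the mean over all tested compounds plus 3 SD, cut at about 4.2% in these data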;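 note: 0% = DAX1-transfected cells with DMSO and 100% = empty-vector control cells with DMSO; inhibition shows as a rise in luminescence from relieved DAX1 repression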
Target sequence (P51843 207-470 limits assumed): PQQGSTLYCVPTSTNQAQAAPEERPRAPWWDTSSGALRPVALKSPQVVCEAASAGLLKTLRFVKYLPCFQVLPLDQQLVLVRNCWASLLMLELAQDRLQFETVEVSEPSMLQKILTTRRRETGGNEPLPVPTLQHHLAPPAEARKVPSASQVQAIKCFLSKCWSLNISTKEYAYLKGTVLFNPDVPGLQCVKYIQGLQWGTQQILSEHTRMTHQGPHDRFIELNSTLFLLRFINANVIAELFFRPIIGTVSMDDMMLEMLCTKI
hcDAF-12 act = H. contortus DAF-12 activation, primary screen; activation, % at 6.8 µM; 370,000 compounds, 1.4% hits; HEK293 hcDAF-12 lit1-tk-luc reporter, luminescence; 0% DMSO, 100% Δ7-dafachronic acid;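 active = activation above the mean of all tested compounds plus 3 SD, cut at about 5.5% in these data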;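 note: 100% = response to 3 µM Δ7-dafachronic acid high control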
ssDAF12 agonist = activators of S. stercoralis DAF-12 nuclear receptor. HEK293 ssDAF-12/GRIP1 lit1-tk-luc reporter, luminescence; % of 3 µM dafachronic acid response. 370,000 compounds, 1% hits. AID 652126. activation, % at 6.8 µM;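 active = activation above the mean over all tested compounds plus 3 SD, cut at about 0.9% in these data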;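 note: 0% = DMSO-only wells and 100% = 3 µM delta7-dafachronic acid wells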
hgDAF-12 ag = agonists of H. glycines DAF-12 nuclear receptor. HEK293 GAL4-hgDAF12 UAS-luciferase reporter, agonist luminescence; normalized to butyrate control. 370,000 compounds, 1.8% hits. activation, % at 6.8 µM. AID 687014;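 active = activation above a cutoff set at the mean of all screened compounds plus 3 SD, cut at about 10% in these data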;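 note: 0% = DMSO wells and 100% = sodium butyrate wells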
DAX1 inh-2 = inhibitors of DAX1 repression of SF-1 activated StAR promoter; HEK293T StAR-luciferase reporter, SF-1/DAX-1 repression relief; inhibition, % at 6.8 µM; 370,000 compounds, 1.1% hits; AID 652010;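 active = inhibition above the mean over all tested compounds plus 3 SD, cut at about 3.6% in these data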;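 note: 0% = DAX-1 cells with DMSO and 100% = cells lacking DAX-1 with DMSO; higher inhibition means more luminescence from relief of DAX-1 repression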
Numbers without * were called inactive; . = not tested or not shown.

SMILES | DAX1 inh-1 | hcDAF-12 act | ssDAF12 agonist | hgDAF-12 ag | DAX1 inh-2
CC(=O)c1csc(-c2ccccc2)n1 | 5.4* | -1.1 | -1.5 | 0.3 | 0.4
COc1ccc(C(O)c2ncc(-c3ccccc3)[nH]2)cc1F (stereo unspecified) | . | -0.2 | -1.3 | -1.8 | -0.4
COc1ccc2c(c1OC)C(=O)OC2Nc1nc(-c2ccc([N+](=O)[O-])cc2)cs1 (stereo unspecified) | 1.5 | 3.4 | 1.6* | 4.7 | -0.3
Cc1ccc(Cc2nc3ccccc3n2C(CCc2ccccc2)c2nc3ccccc3[nH]2)cc1 (stereo unspecified) | . | -0.1 | -1.1 | 2.5 | 2.7
O=C1CCCC(=O)C1=C1SCCCS1 | 4.5* | 0.5 | -1.1 | -0.4 | 0.1
CC(OC(=O)c1nc(Cl)ccc1Cl)C(=O)c1ccccc1 (stereo unspecified) | -0.1 | -1.8 | -0.9 | -0.7 | 1.5
Cc1ccccc1OCCN1C(=O)c2ccccc2C1=O | 1.8 | 1.9 | -0.9 | 7.4 | 1.4
Cc1csc(Sc2ccc(C(=O)OCC(=O)Nc3ccc(F)cc3[N+](=O)[O-])cc2[N+](=O)[O-])n1 | 6.5* | 1.7 | -0.1 | 1.3 | -0.4
O=C1C(=C2SCCCS2)CC/C1=C\c1ccc(F)cc1 | -1.1 | 3.8 | -1.1 | 2.3 | 1.1
O=C(Nc1cccc2ccccc12)ON=C1CCCCC1 | . | 2.3 | 1.0* | -1.3 | -0.3
O=C(N/N=C/c1cccnc1)c1cccc(Cl)c1 | 4.2 | 1.1 | -1.1 | 7.1 | -0.5
COc1cccc(C(C)(O)c2nc(-c3ccc(C)c(C)c3)cs2)c1 (stereo unspecified) | . | -0.8 | -1.2 | 0.1 | -1.3
COC(=O)c1c(NC(=O)CN2CCN(c3ccccc3Cl)CC2)sc(C)c1C | 2.0 | 4.4 | 1.1* | -2.4 | -1.3
Cc1ccc(NC(=O)c2ccc3c(c2)nnn3C)cc1 | 0.2 | 1.8 | -1.4 | 4.4 | 1.2
C[C@H](O)[C@@H]1CN2CCc3c([nH]c4cccc(-c5ccccc5)c34)[C@@H]2C[C@@H]1N(C)CC1CCCCC1 | . | 2.0 | -1.6 | -1.0 | 0.7
O=C1NCC(CN(c2ccccc2)c2ccccc2)O1 (stereo unspecified) | 6.7* | -1.8 | -1.0 | -0.7 | -0.8
OCCNC(=S)NCCc1ccccc1 | 1.2 | -1.0 | -1.6 | -0.7 | 0.2
COc1ccc(C(O)c2ncc(-c3cccc(C(F)(F)F)c3)[nH]2)cc1 (stereo unspecified) | . | -1.9 | -0.6 | -3.5 | -0.2
CCCC(=O)Nc1sc(C(=O)Nc2cccc(N)c2)c(C)c1C(=O)OC | 0.0 | 0.9 | -1.0 | 7.1 | 3.9*
C=CCn1cccc(C(=O)Nc2ccc(Cl)cc2)c1=O | -2.1 | -0.9 | -1.1 | 3.3 | -0.7
COc1cc(/C=C/c2nc3ccccc3c(=O)[nH]2)cc(OC)c1OC | -3.2 | -0.6 | -1.0 | 4.7 | 0.2
CCCC(=O)N(Cc1cc2cc(OC)ccc2[nH]c1=O)c1ccc(OC)cc1 | -0.7 | -0.8 | -1.4 | 0.5 | -0.9
Cc1cc(C)cc(C(=O)Nc2nc3ccccc3[nH]2)c1 | 0.6 | 1.2 | -0.7 | 7.0 | 0.5
O=C(COc1ccccc1)NCC(=O)Nc1ccncc1 | -1.0 | 1.0 | -0.7 | 10.7* | 0.0
Cc1nc2ccc(NC(=O)c3sccc3C)cc2s1 | 1.3 | -0.1 | -0.7 | 12.1* | 2.0
SMILES | DAX1 inh-1 | hcDAF-12 act | ssDAF12 agonist | hgDAF-12 ag | DAX1 inh-2
Cn1c2c(c(=O)n(C)c1=O)NC1(N2)C(=O)Nc2ccccc21 (stereo unspecified) | -0.2 | 5.1 | 0.9* | 3.6 | -0.2
Cc1ccc(NC(=O)C2CC(=O)Nc3nncn32)cc1 (stereo unspecified) | 0.4 | 2.2 | 8.3* | 3.3 | -0.1
N#CCCN(C(=O)CSc1n[nH]c(=O)[nH]c1=O)c1ccccc1 | -1.1 | -0.8 | -0.8 | 0.6 | -1.6
O=C(N/N=C/c1c[nH]c2ccc(Br)cc12)c1ccncc1 | -1.4 | 0.5 | -1.6 | -1.5 | -0.5
Cc1ccc(S(=O)(=O)NC(=O)ON=Cc2ccc3c(c2)OCO3)cc1 | . | -2.6 | -1.1 | 1.7 | 1.5
Cc1ccc(C(=O)N2CCN(c3ccccn3)CC2)cc1Cl | -2.0 | -2.1 | -1.6 | -1.2 | 0.3
COc1ccccc1C(=O)Nc1ccc2[nH]ncc2c1 | 2.3 | -0.2 | -1.6 | 1.1 | -0.2
COc1ccc(C(=O)C2(C(=O)NCc3ccccc3)CC(c3ccccc3C(F)(F)F)=NO2)cc1 (stereo unspecified) | . | -1.1 | -1.3 | -0.7 | -0.3
COc1ccc2c(c1)C(NC(=O)C(F)(F)F)CC21CCCCC1 (stereo unspecified) | . | 0.5 | -0.8 | -1.2 | 0.2
O=C(Nc1nc2ccccc2[nH]1)c1ccc(OC(F)F)cc1 | -2.0 | 2.7 | -0.3 | 11.0* | 0.6
Nc1cc(=O)[nH]c(SCC(=O)Nc2ccc(S(=O)(=O)N3CCCC3)cc2)n1 | 4.3* | -0.2 | -1.5 | 8.8 | -0.9
Cc1ccc(C)c(C2=CSC3=NCCN23)c1 | 0.4 | 6.2* | -0.4 | 0.9 | -0.7
COc1ccc(C(=O)c2ccccc2)cc1 | 1.8 | 2.5 | 15.7* | -0.3 | 0.8
CCCCCC1(C)NC(=S)N(c2ccccc2)N1 (stereo unspecified) | 0.7 | 0.6 | -0.7 | -0.7 | -0.2
CCOC(=O)CSc1nnc2c3ccccc3n(C)c2n1 | -0.8 | -0.8 | -1.0 | 0.5 | -0.2
COC(=O)C1=C(C)N(Cc2cccc(C(F)(F)F)c2)C(=NCc2ccccc2C(F)(F)F)NC1c1cccc(C(F)(F)F)c1 (stereo unspecified) | . | -1.9 | 0.0 | 0.9 | 0.0
COCC(=O)n1nc(-c2ccccc2)nc1NCc1cccs1 | 5.2* | 0.0 | -1.1 | 7.7 | 2.2
O=C(O)CCCCC1SCC2NC(=O)NC21 (stereo unspecified) | 5.8* | 0.4 | -1.8 | -1.2 | 0.8
COC(=O)C1CN(Cc2ccccc2)CCS(=O)(=O)N1Cc1ccccc1 (stereo unspecified) | . | -1.1 | -1.3 | 2.4 | -0.1
Cc1occc1-c1nc(-c2ccccn2)no1 | -0.5 | 6.0* | 0.8 | 11.3* | 3.0
Cc1cccc(S(=O)(=O)Nc2ccc(-c3cn4ccccc4n3)cc2)c1 | -1.4 | -1.3 | -1.8 | 1.1 | -0.6
O=C(Nc1cccc(C(=O)Nc2ccc(F)cc2F)c1)c1ccccc1 | 7.2* | -2.8 | -1.3 | -0.5 | -0.5
CC(C)(C)C1CCC(=NNC(=O)c2ccccc2-n2cccc2)CC1 (stereo unspecified) | -0.7 | 6.0* | -0.5 | 0.3 | -0.4
CSCc1ccc(C(=O)N2CCCC(Nc3ccc4c(c3)OCCO4)C2)o1 (stereo unspecified) | -0.4 | 1.4 | -1.0 | 2.2 | -0.4
O=C(Nc1cccc(F)c1)Nc1ccc2c(c1)CCC2 | 1.4 | 5.3 | -0.2 | 8.7 | 3.2
Cn1c(-c2ccc(C=O)s2)nc2ccccc21 | 0.2 | 2.7 | -0.4 | 12.0* | 0.2
Cc1[nH]c2ccc(C(=O)OC(C)C(=O)NC3(C#N)CCCCC3)cc2c1C (stereo unspecified) | 0.0 | -1.5 | -1.8 | 0.4 | -1.4
